Compounds with a hit are over-represented: about 6.7% of the library has one in this group of screens.
MCF10A rereplic: A quantitative high throughput screen for small molecules that induce DNA re-replication in MCF 10a normal breast cells. MCF 10A DNA re-replication, Hoechst nuclear intensity, 48 h. Potency, µM (doses to about 46.1 µM), usual class: activators. 2.9% of 350,000 active. AID 624296, 2012; further: nearly all actives have a fitted effect of over 50% in size
SW480 rerep: A quantitative high throughput screen for small molecules that induce DNA re-replication in SW480 colon adenocarcinoma cells; SW480 DNA re-replication, Hoechst DNA content imaging, 48 h; Potency, µM (highest dose often 46.1 µM), usual class: activators; 1.8% of 340,000 active; further: nearly all actives have a fitted effect of over 55% in size
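Hoechst fluorescence of nuclei (405 nm excitation, 500-530 nm emission) measured by plate-scanning imager after 48 hr compound exposure at 37 C; re-replication scored as increased number of nuclei with elevated intensity.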
KB-3-1 tox: qHTS assay for MDR1-selective chemotherapeutics: Primary screen using the parental adenocarcinoma cell KB-3-1; 1.4% of 400,000 active; Potency, µM (series often up to 46.1 µM), most hits filed as cytotoxic; AID 1347075, 2019; KB-3-1 viability, CellTiter-Glo ATP luminescence, 72 h; further: nearly all actives have a fitted effect of over 60% in size
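72 h, 37 °C compound treatment of KB-3-1 parental cells; CellTiter-Glo added, 10 min, luminescence read. Data corrected against DMSO-only plates and normalized before curve fitting.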
PINK1 modulator: A Quantitative High throughput Screen to Identify Chemical Modulators of PINK1 Expression; PINK1 immunofluorescence, high-content cytometry, 24 h; Potency, µM (titrated, usually from 76.6 µM), usual class: activators; 0.2% of 410,000 active; AID 624263, 2012; active means well fitted activation curve with a large enough effect; inconclusive means small, poorly fitted or top-dose-only effect; cell line not stated here; further: nearly all actives have a fitted effect of over 65% in size
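Cells are seeded, rested 12 hours, then given compound at five concentrations or DMSO for 24 hours. After fixation, blocking and antibody staining, PINK1 amount and mitochondrial localization are scored; CCCP serves as control.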
KB-V1 MDR tox: qHTS assay for MDR1-selective chemotherapeutics: Primary screen using the drug-selected MDR subline cells KB-V1 | KB-V1 MDR cells viability, CellTiter-Glo, 72 h | Potency, µM (highest dose often 46.1 µM), hits mostly cytotoxic | 3.4% of 400,000 active; further: nearly all actives have a fitted effect of over 60% in size
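KB-V1 cells (P-gp-expressing MDR subline of KB-3-1) in phenol-red-free DMEM with 10% FBS were exposed to library compounds over a concentration series for 72 h at 37 degrees C. Viability read by CellTiter-Glo luminescence; concentration-effect curves fitted after normalization.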
Hits are given with their value; - = inactive; ? = inconclusive; . = no result shown; ! = a repeat was not active. Unless noted, the call rests on the fitted dose curve; in most records, active means well fitted curve in the direction sought with a large enough effect; inconclusive means small, poorly fitted or top-dose-only effect, or another doubt; inactive means no such curve, though single readings can be large; an effect the other way counts as inactive or inconclusive.

SMILES | MCF10A rereplic | SW480 rerep | KB-3-1 tox | PINK1 modulator | KB-V1 MDR tox
CC(NC(=O)C1CC1)c1nnc2n1CCN(Cc1cccc(F)c1F)CC2 (stereo not drawn) | . | . | . | - | .
COc1ccc(C)cc1NC(=O)CNC(c1ccccc1)c1ccccc1 | ? | - | - | - | -
COc1ccc(/C(C)=N\NS(C)(=O)=O)c(OC)c1 | - | 0.58µM | - | - | -
O=C(/C=C/c1ccccc1)CCN1CCCCC1 | 6.5µM | 2.9µM | ? | - | 26µM
N=C1C(c2nc3ccccc3s2)=C(O)CN1Cc1ccccc1 | 5.2µM | ? | 4.1µM | - | ?
COC(=O)c1cc(-c2ccc(Br)cc2)c2c(=O)[nH]c(=O)n(C)c2n1 | - | - | - | - | -
O=C(CCN1C(=O)/C(=C\c2ccccc2)SC1=S)N1CCCCC1 | ? | - | ? | - | -
Cc1cccc(N2CCN(C(=O)c3cccc(S(=O)(=O)N4CCCCC4)c3)CC2)c1C | 15µM | ? | ? | - | ?
Nc1ccccc1SC(CC(=O)c1ccccc1)c1ccccc1 (stereo not drawn) | . | . | - | - | -
C[C@]12CC[C@@H]3c4ccc(O)cc4CC[C@H]3[C@@H]1C[C@@H](O)[C@@H]2O | ? | - | - | - | ?
CCOC(=O)c1cccc(-n2cccc2/C=C2\NC(=O)N(CC(=O)O)C2=O)c1 | ? | - | - | - | -
CSc1nnc(-c2cccn(Cc3ccccc3)c2=O)o1 | - | - | - | - | -
Cc1cccc(N/N=C(\C#N)S(=O)(=O)C(C)(C)C)c1 | - | - | - | - | -
CCOC(=O)[C@]12CCCC=C1N(CCC1=CCCCC1)C(=O)[C@H](CC(=O)NCCC(C)C)C2 | . | . | - | . | ?
COc1ccc(C(=O)NN(C)c2nc(C(F)(F)F)nc3ccccc23)cc1 | 0.033µM | ? | 0.82µM | - | 0.73µM
CCOC(=O)CSc1nc2ccsc2c(=O)n1C1CCN(C(=O)OCC)CC1 | - | - | - | - | 16.4µM
CCCN(CCC)C1=CC(=[N+]2CCCC2)CC(C)(C)C1 | - | - | 2.6µM | ? | -
Cn1c(CCCOc2ccc(Cl)cc2Cl)nnc1SCC(=O)Nc1ccc(F)c(Cl)c1 | 23.1µM | - | - | - | -
CC(C)n1c(SCC(=O)NCc2ccco2)nc2c1c(=O)n(C)c(=O)n2C | 16.4µM | - | - | - | -
C=CCSc1nc2ccccc2n1C(=O)/C=C/c1ccc(OC)c(OC)c1 | 4.1µM | ? | ? | - | -
O=c1[nH]c2ccccc2c(=O)c2ccccc12 | . | . | - | - | -
Cc1ccc2scc(N3CCCCC3)c(=O)c2c1 | . | . | - | - | -
COC(=O)c1sc(N2C(=O)c3oc4ccccc4c(=O)c3C2c2ccc(O)cc2)nc1C (stereo not drawn) | . | . | ? | - | -
CN1OC[C@@H]2CN(Cc3ccc4c(c3)OCO4)[C@H](c3ccc(N4CCCCC4)cc3)C[C@@H]21 | . | . | - | - | -
Cc1ccc(NC(=O)N2CCC(N3CCN(Cc4ccccc4)C(=O)C3=O)CC2)cc1Cl | . | . | - | - | ?
SMILES | MCF10A rereplic | SW480 rerep | KB-3-1 tox | PINK1 modulator | KB-V1 MDR tox
Cn1c(/C=C/c2ccc(Cl)cc2)c([N+](=O)[O-])c(=O)n(C)c1=O | 7.31µM | - | ? | - | -
COC(=O)C(C)Sc1nnc2cc(C)c3cc(C)cc(C)c3n12 (stereo not drawn) | . | . | - | - | -
COC(=O)c1ccccc1NC(=O)N1CCN(S(=O)(=O)c2ccc(Cl)cc2)CC1 | ? | 9.2µM | - | - | ?
N=c1c2c(-c3ccccc3)c(-c3ccccc3)n(Cc3ccco3)c2ncn1Cc1ccco1 | ? | - | 16µM | - | ?
Cc1ccc(/C=C(/C#N)C(=O)NC(C)c2ccccc2)o1 (stereo not drawn) | - | - | - | - | 18.4µM
CCSc1nsc(NC(=O)Nc2ccc(F)cc2F)n1 | ? | - | ? | 22.4µM | 14.6µM
Fc1ccc(CCNC(=S)Nc2ccc(F)c(Cl)c2)cc1 | ? | - | ? | 14.1µM | ?
O=C(C(Cl)Cl)N1c2ccccc2OCC1c1ccccc1 (stereo not drawn) | ? | - | 18.4µM | - | ?
COc1ccc(C(=O)C(CN2CCOCC2)c2ccccc2)cc1 (stereo not drawn) | ? | - | ? | - | ?
CCc1ccccc1NC(=O)Nc1ccc2snnc2c1 | . | . | - | ? | -
COc1cc(C(=O)Nc2ccccc2C(=O)Nc2ccccn2)cc(OC)c1OC | ? | 23.1µM | 8.2µM | - | 6.51µM
O=C(c1ccccc1)N(Cc1ccc(F)cc1)Cc1nc2ccccc2c(=O)[nH]1 | ? | 4.1µM | - | - | -
CC1(S(=O)(=O)O)CC(=O)c2ccccc2C1=O (stereo not drawn) | ? | 14.6µM | ? | ? | -
CCN1CCN(C(=O)CS(=O)(=O)Cc2nc(-c3cccc(OC)c3)oc2C)CC1 | - | - | - | - | -
O=c1cnnc(N/N=C/c2ccc3c(c2)OCO3)[nH]1 | - | - | ? | - | 7.31µM
O=C1C(Nc2ccccc2)=C/C(=N/S(=O)(=O)c2cccs2)c2ccccc21 | 3.3µM | 5.8µM | ? | - | ?
Cc1ccc(C(=O)Nc2cccc(-c3nc(CNC(=O)c4cccc(C)c4C)c(C)o3)c2)s1 | . | . | . | - | .
O=[N+]([O-])c1ccccc1S(=O)(=O)Nc1ncccn1 | - | - | - | - | -
CC(OC(=O)c1ccc(Cl)nc1)C(=O)N1CCc2ccccc21 (stereo not drawn) | - | - | - | - | ?
Cc1nnnn1/C(=C\c1ccccc1)C(=O)OCC(=O)NC1CCCCC1 | ? | 23.1µM | - | - | -
Cc1ccc(NC(=S)NNC(=S)Nc2ccc(C)cc2C)cc1 | - | - | 1µM | ? | 4.6µM
CC1Cc2ccccc2C(CCc2ccccc2)=N1 (stereo not drawn) | - | - | - | - | -
Cc1cc(NC(=O)CSc2nc(C(C)C)nc3ccccc23)no1 | 26µM | ? | ? | - | ?
Oc1ccc(Cl)cc1C1=NNC(c2cc(Br)cc3c2OCOC3)C1 (stereo not drawn) | - | - | ? | - | -
COC(=O)[C@H](CC(C)C)NS(=O)(=O)c1ccc(F)cc1Br | . | . | - | - | -
CCC(C(=O)N1CCC(N2CCCCC2)CC1)n1nc(C)c2sc3ccccc3c2c1=O (stereo not drawn) | - | - | - | - | -
Cc1ccnc2c(O)cccc12 | . | . | - | . | -
COc1cc(S(=O)(=O)N2CCN(c3ccccc3)CC2)ccc1Cl | - | - | - | - | 23.1µM
CCOc1ccc(NS(=O)(=O)c2ccc(NS(C)(=O)=O)cc2)cc1 | - | - | - | - | ?
Nc1nc2ccccc2cc1C(=O)NCc1cccs1 | . | . | - | . | 16µM
